Molecules are shown by their SMILES. Where “and” joins values, the source holds several entries; their conditions need not be identical. Equal entries are not always repeated. Records with an inconclusive call do not appear. Values without a mark were called inactive. Calls of active or inactive are those of the source. The call rests on the fitted dose curve; in most records, active means well fitted curve in the direction sought with a large enough effect; inconclusive means small, poorly fitted or top-dose-only effect, or another doubt; inactive means no such curve, though single readings can be large; an effect the other way counts as inactive or inconclusive.
On the % scale 0 is the no-effect control and ±100 the full control effect; potency means the concentration at half of the fitted maximal effect.

The first assay can be described thus: qHTS Assay for Identifying Gametocytocidal Compounds (AID 743244).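 On max response: actives lower the fluorescent signal which means gametocytes are killed.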 The note with it: P. falciparum 3D7 stage III-V gametocytes, alamarBlue, 72 h; max response: stronger effect = lower value. The essentials:
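Viability read-out was resazurin reduction (alamarBlue, 24 h) measured at Ex 525/Em 598 nm. Beforehand, late-stage (III-V) 3D7 P. falciparum gametocytes at 20,000 cells/well were incubated with compound 72 h at 37C under 5% CO2.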
In general terms: In qHTS, concentration-response curves come from the screen itself.
Consider `c1ccc(C2CC2)c(OCC2=NCCN2)c1`, for which the max response is -3.84% and 23.7%. Same read-out and setting: with `CCCN1CCC[C@@H]2Cc3nc(N)ncc3C[C@H]21` the figure was 3.72% and 1.86%; with `Cc1cc2c(C(C)C)c(O)c(O)c(C=O)c2c(O)c1-c1c(C)cc2c(C(C)C)c(O)c(O)c(C=O)c2c1O`, 0.673%.

In the case of `CNCC(O)c1ccc(O)cc1` (centres undefined), the max response is 28.1%. In the case of `CC(O)(CS(=O)(=O)c1ccc(F)cc1)C(=O)Nc1ccc(C#N)c(C(F)(F)F)c1` (centres undefined), the max response is 4.22% and -26.1%.

In the case of `CC1=C2C[C@@H]3[C@@H](CC=C4C[C@@H](O)CC[C@@]43C)[C@@H]2CC[C@]12O[C@H]1C[C@H](C)CN[C@H]1[C@H]2C`, the Potency is 23500 nM (active).

`COC[C@H]1OC(=O)c2coc3c2[C@@]1(C)C1=C(C3=O)C2CCC(=O)[C@@]2(C)C[C@H]1OC(C)=O` (some centres undefined): the max response is 9.51%. The same measure, in the same setting: with `C[C@]12CCC(=O)C(O)=C1CC[C@@H]1[C@@H]2CC[C@]2(C)C(=O)CC[C@@H]12` the figure was 8.31% and 12.3%; with `O=C(O)C(=O)c1cn(Cc2ccccc2)c2ccc(-c3ccc(OC(F)(F)F)cc3)cc12`, 14.9%. Take `C[C@@H]1[C@@H](C(=O)C[C@H]2O[C@@H]3O[C@]4(C)CC[C@@H]5[C@H](C)CC[C@@H]([C@H]2C)[C@@]35OO4)O[C@@H]2O[C@]3(C)CC[C@H]4[C@H](C)CC[C@@H]1[C@@]24OO3`: the Potency was 6.6 nM (active).

With `CNC(=O)N1N=C(c2ccc(N)cc2)c2cc3c(cc2CC1C)OCO3` (centres undefined), the max response is -1.27%. Still for that read-out and setting: then `Cc1cc(SCc2sc(-c3ccc(C(F)(F)F)c(F)c3)nc2C)ccc1OCC(=O)O`, with 27.5%; and `CCC1(C2=NCCN2)Cc2ccccc2O1` (centres undefined), with -5.65% and 15.9%; and `CNC(=O)c1ccc(N2C(=S)N(c3ccc(C#N)c(C(F)(F)F)c3)C(=O)C23CCC3)cc1F`, with -1.03%. Same read-out and setting: then `CCCCC/C=C\C/C=C\C/C=C\C/C=C\CCCC(=O)NC1CC1`, with 45.8%; and `C[C@@H]1O[C@@H](O[C@H]2C[C@@H](O)[C@]3(CO)[C@H]4[C@H](O)C[C@]5(C)[C@@H](C6=CC(=O)OC6)CC[C@]5(O)[C@@H]4CC[C@]3(O)C2)[C@H](O)[C@H](O)[C@H]1O`, with -6.85% and -3.14% and -2.93%; and `O=c1c(O)c(-c2ccc(O)c(O)c2)oc2cc(O)cc(O)c12`, with 43.6% and 2.58% and 14.8%. As to `CC(CCc1ccccc1)NC(C)C(O)c1ccc(O)cc1` (centres undefined), the max response was 2.74% and 19.3%. Still for that read-out and setting: with `Cc1sc2c(c1C)C(c1ccc(Cl)cc1)=N[C@@H](CC(=O)OC(C)(C)C)c1nnc(C)n1-2` the figure was -19.5%; with `CC(C)=CCOc1c2occc2cc2ccc(=O)oc12`, -4.41% and 18.6%. As to `C[C@@H]1[C@@H](CC(C[C@H]2O[C@@H]3O[C@]4(C)CC[C@@H]5[C@H](C)CC[C@@H]([C@H]2C)[C@@]35OO4)C[S+](=O)([O-])c2ccc(COC(=O)N(C)C)cc2)O[C@@H]2O[C@]3(C)CC[C@H]4[C@H](C)CC[C@@H]1[C@@]24OO3` (some centres undefined), the Potency was 2.3 nM (active). Take `CCCC(C)(COC(N)=O)COC(=O)NC(C)C` (centres undefined): the max response is 10.4% and -6.54%.

With `C=C(C)[C@H]1Cc2c(ccc3c2O[C@@H]2COc4cc(OC)c(OC)cc4[C@@H]2C3=O)O1`, the max response is 2.33% and 3.94%. The same measure, in the same setting: then `Cn1c(CCCC(=O)O)nc2cc(N(CCCl)CCCl)ccc21`, with -0.45%; and `NCC(O)c1ccc(O)cc1` (centres undefined), with 3.16% and 11.7%. Still for that read-out and setting: then `Nc1ccncc1`, with 0.934% and 25.7%. The same measure, in the same setting: with `COc1ccc(C(=O)c2c(C)n(CCN3CCOCC3)c3ccccc23)cc1` the figure was 6.23% and 9.75%.

The next assay is described as follows: qHTS assay for cell viability of HEK293 cells (AID 743288). Further: nearly all actives have a fitted effect of over 50% in size. The following applies: ATP luminescence (CellTiter-Glo), 18 h; max response: stronger effect = lower value. The gist of the method: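 ATP luminescence (CellTiter-Glo) reports metabolically competent cell number after parental HEK293 cells, 2,000/well, were treated with DMSO-dissolved compounds for 18 h at 37 C; reagent incubation 30 min, room temperature.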
Turning to `CNCC(O)c1ccc(O)cc1` (centres undefined), the max response was -7.41%. Same read-out and setting: with `C[C@]12CCC(=O)C(O)=C1CC[C@@H]1[C@@H]2CC[C@]2(C)C(=O)CC[C@@H]12` the figure was -3.27%; with `Cc1cc(SCc2sc(-c3ccc(C(F)(F)F)c(F)c3)nc2C)ccc1OCC(=O)O`, -13%.

Turning to `C[C@@H]1O[C@@H](O[C@H]2C[C@@H](O)[C@]3(CO)[C@H]4[C@H](O)C[C@]5(C)[C@@H](C6=CC(=O)OC6)CC[C@]5(O)[C@@H]4CC[C@]3(O)C2)[C@H](O)[C@H](O)[C@H]1O`, the Potency was 63.1 nM (active). As for `CCCC(C)(COC(N)=O)COC(=O)NC(C)C` (centres undefined), the max response is -8.51% and -1.5%. Same read-out and setting: then `NCC(O)c1ccc(O)cc1` (centres undefined), with 1.63%; and `Nc1ccncc1`, with -3.71%.

For the origin of these results see PubChem BioAssay (NCATS).
